Measurements: PubChem BioAssay (Tox21)
Inconclusive results are not listed. Active and inactive are the calls of the source. Unless noted, calls follow the shape of the dose curve; as a rule, active = well fitted curve in the direction sought with a large enough effect in the repeat runs; inconclusive = weak or mixed curves; inactive = no such curve, though single readings can be large; an effect the other way counts as inactive or inconclusive.

Legend:
[1] = biological target: Thyrotropin receptor (Homo sapiens) (UniProt P16473); experiment: qHTS assay to identify small molecule antagonists of the thyroid stimulating hormone receptor (TSHR) signaling pathway (AID 1259385; calls by dose curve; also: nearly all actives have a fitted effect of over 20% in size)
Thyrotropin receptor (Homo sapiens), sequence (P16473 whole entry, looked up): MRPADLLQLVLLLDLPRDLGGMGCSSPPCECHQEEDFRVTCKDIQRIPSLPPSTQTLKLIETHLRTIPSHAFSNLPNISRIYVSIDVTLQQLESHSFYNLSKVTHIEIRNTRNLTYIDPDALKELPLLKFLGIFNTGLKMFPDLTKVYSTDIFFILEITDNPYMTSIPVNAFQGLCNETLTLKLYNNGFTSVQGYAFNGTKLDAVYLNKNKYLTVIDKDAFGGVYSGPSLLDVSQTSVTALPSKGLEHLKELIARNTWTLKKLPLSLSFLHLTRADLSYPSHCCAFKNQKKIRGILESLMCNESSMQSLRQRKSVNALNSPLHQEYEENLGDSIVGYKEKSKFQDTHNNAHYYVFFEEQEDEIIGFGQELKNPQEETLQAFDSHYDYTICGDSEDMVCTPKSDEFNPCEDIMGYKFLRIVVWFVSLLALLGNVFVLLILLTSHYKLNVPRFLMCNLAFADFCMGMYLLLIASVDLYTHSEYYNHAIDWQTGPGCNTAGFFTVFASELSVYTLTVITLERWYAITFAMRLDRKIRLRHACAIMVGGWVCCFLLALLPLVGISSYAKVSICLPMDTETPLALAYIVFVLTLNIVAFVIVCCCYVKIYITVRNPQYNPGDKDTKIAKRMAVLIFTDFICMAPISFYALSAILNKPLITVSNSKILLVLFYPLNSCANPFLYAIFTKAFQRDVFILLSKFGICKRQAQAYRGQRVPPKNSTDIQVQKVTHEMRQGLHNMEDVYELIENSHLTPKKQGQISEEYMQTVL
Outline: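 TSHR-HEK293 cells (800/well) plated 18 h, then compounds with Ro20-1724 and TSH at 1.5 ng/mL final, 30 min at room temperature. cAMP quantified by HTRF (cAMP-d2/anti-cAMP-cryptate, 1 h); 15 concentrations in triplicate.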

[2] = qHTS assay to identify small molecule agonists of the estrogen receptor alpha (ER-alpha) signaling pathway in the presence of an antagonist - cell viability counter screen (AID 1259386);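 also: series mostly up to about 92 µM; cells exposed to compounds for 22 h at 37 °C before the viability read; nearly all actives have a fitted effect of over 30% in size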
Outline: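 ICI-182,780 at 10.0nM final accompanies the compound titration (15 concentrations, 22hr, 37C) on VM7Luc4E2 cells. The CellTiter-Fluor fluorescence readout runs in the same wells as the luciferase assay.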

[3] = biological target: Progesterone receptor (Homo sapiens) (UniProt P06401); experiment: qHTS assay to identify small molecule agonists of the progesterone receptor (PR) signaling pathway (AID 1346784; calls by dose curve; also: nearly all actives have a fitted effect of over 30% in size)
Progesterone receptor (Homo sapiens), sequence (P06401 whole entry, looked up): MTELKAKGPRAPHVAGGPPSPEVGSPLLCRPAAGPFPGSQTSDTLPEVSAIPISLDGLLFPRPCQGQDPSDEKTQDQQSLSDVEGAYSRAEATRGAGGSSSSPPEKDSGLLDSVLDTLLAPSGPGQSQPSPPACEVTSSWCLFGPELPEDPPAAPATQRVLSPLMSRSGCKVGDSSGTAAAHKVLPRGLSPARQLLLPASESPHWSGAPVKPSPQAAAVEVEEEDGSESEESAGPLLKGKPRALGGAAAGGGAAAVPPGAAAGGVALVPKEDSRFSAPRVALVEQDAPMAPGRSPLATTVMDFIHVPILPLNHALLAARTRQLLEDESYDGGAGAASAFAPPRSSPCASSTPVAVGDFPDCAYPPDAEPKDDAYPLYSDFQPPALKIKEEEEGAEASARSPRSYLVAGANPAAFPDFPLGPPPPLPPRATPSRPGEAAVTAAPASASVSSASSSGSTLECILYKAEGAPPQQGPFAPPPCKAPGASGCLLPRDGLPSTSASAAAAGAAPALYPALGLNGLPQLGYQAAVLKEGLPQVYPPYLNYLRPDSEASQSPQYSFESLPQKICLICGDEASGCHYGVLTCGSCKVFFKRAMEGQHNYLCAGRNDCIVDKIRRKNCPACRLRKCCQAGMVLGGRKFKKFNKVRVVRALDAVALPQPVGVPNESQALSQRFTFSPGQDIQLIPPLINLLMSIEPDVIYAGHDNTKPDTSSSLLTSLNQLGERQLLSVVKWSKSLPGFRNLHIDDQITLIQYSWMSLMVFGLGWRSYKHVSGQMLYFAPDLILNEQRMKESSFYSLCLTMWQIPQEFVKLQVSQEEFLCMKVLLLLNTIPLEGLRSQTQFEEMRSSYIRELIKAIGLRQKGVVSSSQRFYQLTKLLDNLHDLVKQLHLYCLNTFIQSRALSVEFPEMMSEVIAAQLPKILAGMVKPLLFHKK
Outline: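 Beta-lactamase reporter read-out: after 16 hr compound treatment at 37C and a further 2 hr at room temperature with LiveBLAzer B/G FRET substrate, fluorescence was measured in PR-UAS-bla HEK 293T cells grown in 2% charcoal-stripped serum.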

[4] = biological target: Progesterone receptor (Homo sapiens) (UniProt P06401); experiment: qHTS assay to identify small molecule antagonists of the progesterone receptor (PR) signaling pathway (AID 1346795; active = well fitted inhibition curve with a large enough effect in the signal ratio in the repeat runs, not every such curve was filed as active; the % refers to the signal ratio)
Outline: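 Read-out is fluorescence from the LiveBLAzer B/G FRET substrate, cleaved by a UAS-controlled beta-lactamase in PR-UAS-bla HEK293T cells after 16 hr exposure to compound plus 1 nM promegestone (final), followed by 2 hr at room temperature.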

[5] = qHTS assay to identify small molecule antagonists of the progesterone receptor (PR) signaling pathway - cell viability counter screen (AID 1346798);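 also: HEK293T PR-UAS-bla cells stimulated with the agonist R5020; series mostly up to about 92 µM; nearly all actives have a fitted effect of over 50% in size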
Outline: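 HEK293T PR-UAS-bla, 2% charcoal-stripped FBS; 4 hr pre-plate; cpd + R5020, 16 h 37C; LiveBLAzer read first; then CellTiter-Glo 30 min RT, luminescence.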

[6] = qHTS assay to identify small molecule agonists of the progesterone receptor (PR) signaling pathway - cell viability counter screen (AID 1346799; calls by dose curve; also: nearly all actives have a fitted effect of over 45% in size)
Outline: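 Luminescence from CellTiter-Glo, added after the beta-lactamase FRET read in the same wells, gave cytotoxicity in PR-UAS-bla HEK293T cells treated with compounds for 16 hr at 37C.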

[7] = qHTS assay to identify small molecule antagonists of the TGF-beta/Smad signaling pathway - cell viability counter screen (AID 1346824); also: nearly all actives have a fitted effect of over 50% in size
Outline: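 SBE-bla HEK 293T cells, incubated overnight, then compound plus 0.25 ng/mL TGF-beta1 (stock added) for 5 hr at 37 C. Viability was read in the same wells by CellTiter-Glo luminescence after 30 min at room temperature.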

[8] = qHTS assay to identify small molecule agonists of the TGF-beta/Smad signaling pathway - cell viability counter screen (AID 1346829); also: top concentration of the series differs between compounds; nearly all actives have a fitted effect of over 45% in size
Outline: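 Here the cytotoxicity of library compounds is measured in SBE-bla HEK 293T cells treated for 5 hr, using CellTiter-Glo added to wells already read for the beta-lactamase reporter.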

[9] = qHTS assay to identify small molecule agonists of the TGF-beta/Smad signaling pathway (AID 1346859; active = well fitted activation curve with a large enough effect in the signal ratio in the repeat runs, not every such curve was filed as active; the % refers to the signal ratio; also: series mostly up to about 77 µM)
Outline: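 SBE-bla HEK 293T, 4,000 cells/well, plated o/n; cpd in DMSO, 5 hr, 37 C/5% CO2; B/G FRET substrate 2 hr RT; ex 405, em 460/530 nm.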

[10] = Human pregnane X receptor (PXR) small molecule agonists, qHTS cell viability counter screen (AID 1346977); also: nearly all actives have a fitted effect of over 50% in size
Outline: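 PXR-Luc HepG2, 2,000 cells/well, 5% charcoal-stripped FBS; 5hr settle; cpd 24hr, 37C/5% CO2; CellTiter-Fluor at 23hr, read 1hr later (fluorescence).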

[11] = Caspase-3/7 induction in HepG2 cells by small molecules, qHTS assay (AID 1346978); also: nearly all actives have a fitted effect of over 15% in size
Outline: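 Wild-type HepG2 cells, 2,000/well, settled 5 hr at 37 C and 5% CO2, then compound-treated for 17 hr; caspase-3/7 activity read by luminescent Caspase-Glo 3/7 after 30 min at room temperature.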

[12] = Caspase-3/7 induction in CHO-K1 cells by small molecules, qHTS assay (AID 1346980); also: nearly all actives have a fitted effect of over 15% in size
Outline: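 Wild-type CHO-K1 cells exposed to compounds for 17hr at 37 C, 5% CO2. Caspase-3/7 activity then measured by Caspase-Glo 3/7 luminescence after 30min at room temperature.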

[13] = Caspase-3/7 induction in HepG2 cells by small molecules, qHTS cell viability counter screen (AID 1346981); also: series mostly up to about 92 µM; nearly all actives have a fitted effect of over 30% in size
Outline: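 Multiplexed with the caspase-3/7 assay: HepG2 cells, 16 hr compound treatment, CellTiter-Fluor viability detection by fluorescence.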

[14] = biological target: Thyrotropin-releasing hormone receptor (Homo sapiens) (UniProt P34981); experiment: qHTS assay to identify small molecule antagonists of the thyrotropin-releasing hormone receptor (TRHR) signaling pathway (AID 1346877; active = well fitted inhibition curve with a large enough effect in the repeat runs, not every such curve was filed as active; also: series mostly up to about 51 µM)
Thyrotropin-releasing hormone receptor (Homo sapiens), sequence (P34981 whole entry, looked up): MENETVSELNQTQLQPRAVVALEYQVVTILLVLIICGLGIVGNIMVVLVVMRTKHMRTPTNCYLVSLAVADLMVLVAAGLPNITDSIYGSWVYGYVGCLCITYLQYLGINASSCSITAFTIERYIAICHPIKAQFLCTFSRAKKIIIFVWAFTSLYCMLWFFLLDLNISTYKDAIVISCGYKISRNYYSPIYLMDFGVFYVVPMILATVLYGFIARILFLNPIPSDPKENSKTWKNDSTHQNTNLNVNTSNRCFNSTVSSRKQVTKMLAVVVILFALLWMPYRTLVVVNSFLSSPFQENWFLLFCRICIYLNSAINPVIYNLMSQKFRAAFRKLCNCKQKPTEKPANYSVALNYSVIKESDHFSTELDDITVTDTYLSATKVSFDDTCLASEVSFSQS
Outline: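 Screening used HEK293 cells engineered with TRHR, with a brief 5 min room-temperature compound exposure preceding addition of TRH to 1 nM. The read-out was kinetic calcium-dye fluorescence, concentration-response from 15 doses in triplicate.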

[15] = biological target: Thyrotropin-releasing hormone receptor (Homo sapiens) (UniProt P34981); experiment: qHTS assay to identify small molecule agonists of the thyrotropin-releasing hormone receptor (TRHR) signaling pathway (AID 1346891; calls by dose curve; also: series mostly up to about 58 µM)
Outline: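 Intracellular calcium rise, read as fluorescence every second for 3 min, served as the agonist signal in dye-loaded HEK293 cells expressing TRHR; each compound ran at 15 concentrations in triplicate.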

[16] = Caspase-3/7 induction in CHO-K1 cells by small molecules, qHTS cell viability counter screen (AID 1346979); also: nearly all actives have a fitted effect of over 35% in size
Outline: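 Cells (CHO-K1, wild type) are plated at 1,500 per well and incubated 5hr. Test compounds in DMSO are then pinned in, followed by 16hr at 37C and 5% CO2. Viability is read by CellTiter-Fluor fluorescence after 1hr.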

[17] = biological target: Nuclear receptor subfamily 1 group I member 2 (Homo sapiens) (UniProt O75469); experiment: Human pregnane X receptor (PXR) small molecule agonists, qHTS assay (AID 1346982); also: nearly all actives have a fitted effect of over 35% in size
Nuclear receptor subfamily 1 group I member 2 (Homo sapiens), sequence (O75469 whole entry, looked up): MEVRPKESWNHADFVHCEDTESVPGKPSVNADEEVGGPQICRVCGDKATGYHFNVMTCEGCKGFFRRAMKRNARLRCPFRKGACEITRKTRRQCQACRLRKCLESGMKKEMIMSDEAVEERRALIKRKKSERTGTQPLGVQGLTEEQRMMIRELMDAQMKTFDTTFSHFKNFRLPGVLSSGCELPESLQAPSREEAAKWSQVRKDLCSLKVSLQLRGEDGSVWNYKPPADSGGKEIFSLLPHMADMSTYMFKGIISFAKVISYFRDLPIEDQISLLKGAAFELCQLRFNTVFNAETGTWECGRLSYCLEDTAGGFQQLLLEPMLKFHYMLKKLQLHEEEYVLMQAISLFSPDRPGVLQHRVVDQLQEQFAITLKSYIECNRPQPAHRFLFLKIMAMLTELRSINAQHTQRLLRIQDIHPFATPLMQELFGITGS
Outline: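 We seeded PXR-Luc HepG2 cells in assay medium containing 5% charcoal-stripped FBS, added compounds 5 hr later, incubated 24 hr, and read luminescence with ONE-Glo reagent.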

[18] = biological target: Nuclear receptor subfamily 1 group I member 2 (Rattus norvegicus) (UniProt Q9R1A7); experiment: Rat pregnane X receptor (rPXR) activation by small molecules, qHTS assay (AID 1346983); details: rPXR luciferase reporter cells, One-Glo luminescence, 24 h; hits give high values; also: nearly all actives have a fitted effect of over 20% in size
Nuclear receptor subfamily 1 group I member 2 (Rattus norvegicus), sequence (Q9R1A7 whole entry, looked up): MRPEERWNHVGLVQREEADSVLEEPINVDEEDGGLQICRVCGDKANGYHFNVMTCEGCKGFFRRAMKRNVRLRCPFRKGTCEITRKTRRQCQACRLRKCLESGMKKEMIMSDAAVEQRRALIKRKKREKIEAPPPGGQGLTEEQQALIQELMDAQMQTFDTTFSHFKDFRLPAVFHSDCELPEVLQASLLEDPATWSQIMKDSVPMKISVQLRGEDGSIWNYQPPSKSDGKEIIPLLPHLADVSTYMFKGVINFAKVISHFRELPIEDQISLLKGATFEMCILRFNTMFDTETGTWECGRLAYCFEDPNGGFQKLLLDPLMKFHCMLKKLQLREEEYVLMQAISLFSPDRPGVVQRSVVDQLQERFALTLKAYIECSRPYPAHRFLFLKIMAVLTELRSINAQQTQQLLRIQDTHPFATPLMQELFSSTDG
Outline: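 Cell-based rPXR activation assay: rPXR cells, 2,000 per well, rested 5hr at 37 C, then exposed to compounds in DMSO for 24 hr at 37 C. Luciferase activity read by One-Glo luminescence after 30 min at room temperature.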

[19] = biological target: Nuclear receptor subfamily 1 group I member 2 (Homo sapiens) (UniProt O75469); experiment: CYP3A4 induction through human pregnane X receptor (PXR) by small molecules, qHTS assay (AID 1346984); also: nearly all actives have a fitted effect of over 40% in size
Outline: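 qHTS, concentration-response format: HepG2 DPX-2 line, PXR/CYP3A4-luc. Exposure 24 h, 37C. Substrate Luciferin-IPA 3uM final, 3 h. Detection One-Glo, 30 min RT.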

[20] = biological target: Nuclear receptor subfamily 1 group I member 2 (Homo sapiens) (UniProt O75469); experiment: Human pregnane X receptor (PXR) activation by small molecules, qHTS assay (AID 1346985); also: nearly all actives have a fitted effect of over 40% in size
Outline: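 DPX-2 cells (HepG2 co-transfected with a PXR response element and a CYP3A4-promoter luciferase construct) were seeded at 2,000 per well, rested 5 hr at 37C, then exposed to DMSO-dissolved compounds for 24 hr. Activation was read as luciferase luminescence.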
% is scaled to controls: 0 for no effect and ±100 for the full control effect.

CC(=O)OC(C)OC(=O)C(C)c1ccc(-c2ccccc2)c(F)c1 (stereo unspecified)
inactive: outcome [1] | Potency [2] | Potency [3] | Potency [4] | Potency [5] | Potency [6] | outcome [7] | outcome [8] | outcome [9] | Potency [10] | Potency [11] | outcome [12] | Potency [13]

CCN(CC)CC(=O)Nc1c(C)cccc1C
inactive: outcome [1] | Potency [2] | Potency [3] | Potency [4] | Potency [5] | outcome [7] | outcome [8] | outcome [9] | outcome [14] | outcome [15] | Potency [10] | Potency [11] | Potency [16] | outcome [12] | Potency [13]

COC(=O)CCCCCCCC(=O)OC
inactive: outcome [1] | Potency [2] | Potency [3] | Potency [4] | Potency [5] | outcome [7] | outcome [8] | outcome [9] | outcome [14] | outcome [15] | Potency [10] | Potency [11] | Potency [16] | outcome [12] | Potency [13]

CO[C@@H]1[C@@H](OC(N)=O)[C@@H](O)[C@H](Oc2ccc3c(O)c(NC(=O)c4ccc(O)c(CC=C(C)C)c4)c(=O)oc3c2C)OC1(C)C
inactive: outcome [1] | Potency [2] | Potency [3] | Potency [4] | Potency [5] | outcome [7] | outcome [8] | outcome [9] | outcome [14] | outcome [15] | Potency [10] | Potency [11] | Potency [16] | outcome [12] | Potency [13] | Potency [17] | max activation [18] -3.79% | Potency [19] | Potency [20]

COC(=O)CCc1ccc(OCC(O)CNC(C)C)cc1 (stereo unspecified)
inactive: outcome [1] | Potency [2] | Potency [3] | Potency [4] | Potency [5] | Potency [6] | outcome [8] | outcome [9] | outcome [14] | outcome [15] | Potency [10] | Potency [11] | Potency [16] | outcome [12] | Potency [13] | Potency [17]

CC(S)C(=O)NCC(=O)O (stereo unspecified)
inactive: outcome [1] | Potency [2] | Potency [3] | Potency [4] | Potency [5] | outcome [7] | outcome [8] | outcome [9] | outcome [14] | outcome [15] | Potency [10] | Potency [11] | Potency [16] | outcome [12] | Potency [13] | Potency [17] | max activation [18] -1.79% | Potency [19] | Potency [20]

CCCCCCCCOS(=O)(=O)O
inactive: outcome [1] | Potency [2] | Potency [3] | Potency [4] | Potency [5] | Potency [6] | outcome [8] | outcome [9] | outcome [14] | outcome [15] | Potency [10] | Potency [11] | outcome [12] | Potency [13]
